# According to ChEMBL document CHEMBL3988442, “University of Dundee, Small-Polar-MMV Screening Library” (2021):
# The campaign covered roughly 85,000 compounds. About 440 (0.52%) showed an effect of 50% or more. The full list was thinned out, with strong results kept by preference.
# Experiment: In vitro enzyme assay to detect hydrolysis of chlorophenol red-beta-D-[…] directly proportional to the number of Toxoplasma stably expressing beta-galactosidase
# Assay type: functional, organism-based, Toxoplasma gondii
# Set-up: scale not given: in the data most compounds retested in dose-response had high values
SMILES,Percent Effect (50 µM),Percent Effect (10 µM)
NCc1cccc(OCC(F)F)c1,-2.735%,–
CCOC(=O)C1(Cc2ccccc2-c2ccccc2OC)CCNCC1.Cl,–,44.64%
CN(CC(C)(CO)CO)C(=O)Nc1cc(F)cc(F)c1,–,14.95%
Cc1cc(CCC(=O)NCCC(N)=O)ccc1Br,-2.096%,–
COCCNC(=O)CCC1CCN(CCCSC)CC1,11.51%,–
Oc1ccccc1CN1CCCCCC1c1cccs1 (centres undefined),–,10.91%
O=C(c1ccc(COc2ccc(Cl)cc2)o1)N1N=CCC1(O)C(F)(F)F (centres undefined),–,95.68%
O=C(CN1CCOCC1)N1CCCC(c2nnc[nH]2)C1 (centres undefined),-8.944%,–
CC(C)N(C)CC(=O)NCCn1cccc1,7.108%,–
Cc1c(S(=O)(=O)N2CCOCC2)cc2c(C)cc(=O)n3c2c1CCC3,–,70.37%
COCC(C)S(=O)(=O)N1CCCCC1 (centres undefined),6.357%,–
Cc1cc(C(=O)Nc2ccnc(C)c2Cl)cc(O)n1,12.01%,–
Cc1cc(=O)n(CC(=O)Nc2ccc(Cl)cc2)nc1C,–,3.812%
CC(=O)NCCNC(=O)CC(C)C1CCCCC1 (centres undefined),-13.76%,–
CCN(CC)CCNc1nc(C(C)C)nc2c(C)nn(CC)c12,–,58.79%
CC(=O)Nc1cccc([C@H]2C[C@@H](NC(C)=O)CCO2)c1,–,-4.369%
Cc1ocnc1CNC(=O)c1ccc(Br)cn1,1.589%,–
CC(=O)Nc1ncc(S(=O)(=O)N2CCOCC2)s1,–,-6.42%
Cc1nc(NCc2ccccn2)c2c(n1)c(C)nn2C,–,13.62%
Cc1cc(C(=O)N(C)Cc2ccncc2C)[nH]n1,-2.921%,–
CCCc1nc(N2CCCC(C)C2)c2c(n1)c(C)nn2CC (centres undefined),–,19%
COc1cccc(CO)n1,-5.543%,–
COc1cccc2c1N(CC(=O)N1CCC1)CCC2,-0.7135%,–
CCn1c(SCC(N)=O)nnc1-c1cccnc1,-5.033%,–

SMILES,Percent Effect (50 µM),Percent Effect (10 µM)
Cc1cc(CN2CCCC2)cc(Oc2ccc3c(c2)CC(CN)O3)c1 (centres undefined),–,-8.923%
CCCc1nc2c(c(C)c(C)n2Cc2ccncc2)c(N)c1CC,–,-0.599%
CC(C)n1nc2c(cc1=O)CN(c1ncnc3ccccc13)CC2,–,-24.89%
CC1CCCCN1CCNC(=O)c1ccccn1 (centres undefined),1.645%,–
CCCc1nc(NCCc2ccccc2)c2c(n1)c(C)nn2CC,–,68.81%
CNCc1ccc(N)nc1,63.11%,–
O=C(COc1ccc(F)cc1)Nc1ccon1,-3.156%,–
CN1CCCCC1CCC(=O)NCCCn1cccn1 (centres undefined),-6.664%,–
COc1ccc(C(=O)NCc2cnn(C)c2C)o1,-4.523%,–
CCc1cc(N[C@@H]2C[C@H]3CC[C@@H]2C3)n2nccc2n1,–,9.168%
Cc1ccc(C(=O)N2C[C@@H](CO)[C@H](N(C)C)C2)cc1,0.785%,–
OC[C@H]1CCCN1c1nccc(-c2c[nH]nc2C2CCCCC2)n1,–,54.25%
Cc1nnc(NC(=O)N(CCO)C2CC2)s1,-4.304%,–
CNC(=O)CN(C)C(=O)CCc1ccc(Br)cc1F,0.9597%,–
COC(=O)c1[nH]cc(-c2ccccc2)c1N,60.81%,–
NC(=O)NC(=O)CSc1ncccn1,-2.425%,–
CCN1CCN(CC(=O)Nc2ccc(OC)cc2)CC1,6.454%,–
CCn1ccnc1C1CCCN(CCC(N)=O)C1 (centres undefined),24%,–
c1cnn(CCCNCCCn2cccn2)c1,0.4357%,–
Cc1nc(N2CCN(C(=O)c3ccncc3)CC2)c2c(n1)c(C)nn2C,–,77.24%
CN(CCC#N)CC1CCN(CCO)CC1,-6.076%,–
CCN1CC2(CC1=O)CN(Cc1ccoc1)CCN(C(=O)C(C)C)C2 (centres undefined),–,73.92%
CCc1cccc(C)c1NC(=O)CN1CCNC(=O)C1,-0.5853%,–
Cc1ccc(C(CCNCCCN(C)C)C2CCOC(C)(C)C2)cc1.O=C(O)C(=O)O (centres undefined),–,86.28%

SMILES,Percent Effect (50 µM),Percent Effect (10 µM)
Cn1cc(S(N)(=O)=O)c(C(F)(F)F)n1,17.97%,–
CC(C)[C@H](N)C(=O)N1CCC(C2CCOCC2)CC1,8.319%,–
CCc1nccn1CCNC(=O)Cn1nc(C)cc1N,0.7856%,–
CC(=O)Nc1ncc(S(=O)(=O)N2CCCC(C)C2)s1 (centres undefined),–,-8.14%
N#Cc1ccc(CN)c(F)c1,29.17%,–
CC(=O)Nc1nc(-c2ccccc2)c[nH]1,–,-10.01%
NC(=O)c1ccc(NC(=O)CCN2CC(O)C2)cc1,-17.28%,–
Oc1cc(C2CCCCN2Cc2cccs2)nc(-c2ccncc2)n1 (centres undefined),–,-14.06%
CC(C)c1cc(NC(=O)c2cccnc2)[nH]n1,–,41.77%
CN(C)CC1CN(Cc2nc(-c3cccnc3)no2)CCO1 (centres undefined),–,12.35%
Cc1nc2ccc(C(=O)N3CC(O)C3)cc2nc1C,-4.584%,–
COCCCOc1cc(C)ccc1CN,-20.96%,–
CC(C)CCC(=O)N1CCNCC1,-1.153%,–
CCOC(=O)N1CCN(C(=O)c2onc(C)c2Cl)CC1,1.461%,–
CCNCCCC1CCNCC1,16.42%,–
CC(Nc1cccc2c1OCCO2)C(=O)Nc1ccc(Cl)cc1 (centres undefined),–,6.519%
CN(C)c1ncc2c(n1)CCCC2NC(=O)C1CC1 (centres undefined),–,7.926%
NC(=O)COc1ccc(CNCCn2cccn2)cc1,11.26%,–
NC(=O)CCN1C(=O)CCC1=O,1.954%,–
COc1ccccc1-c1ccccc1CC1(C(=O)O)CCNCC1,–,8.204%
Nc1nnc(SCc2ccc(Cl)s2)[nH]1,56.64%,–
COC(=O)c1cccc(NS(=O)(=O)c2cnc(NC(C)=O)s2)c1,–,-3.347%
Cc1ccc(OCCN2CCOCC2)cc1,-4.655%,–
O=C(NC1CCCC1)c1cnccn1,54.91%,–

SMILES,Percent Effect (50 µM),Percent Effect (10 µM)
CCn1c(NCc2ccccn2)nc2c(C)nn(C)c2c1=O,–,61.62%
CCn1nc(C)c2nc(C(C)C)nc(NC)c21,–,39.93%
CCNC(=O)c1cc2ccc(OC)cc2[nH]1,-0.6946%,–
Cc1ccc(C)c(NC(=O)CN2CCC(O)CC2)c1,-4.783%,–
NC1CCN(C(=O)C2(c3cccc(F)c3)CC2)CC1,89.65%,–
CCn1nc(CC(C)C)cc1C(=O)N1CCC(N)C1 (centres undefined),-11.21%,–
O=S(=O)(NC1CC1)C1CCN(CCc2ccccn2)C1 (centres undefined),5.549%,–
Cn1ncc(C(=O)N2CCN(C(=O)c3ccco3)CC2)c1Cl,–,75.62%
CC(NS(=O)(=O)N(C)C)c1ccccc1 (centres undefined),-35.13%,–
CC(CNC(=O)Nc1cn[nH]c1)N(C)C (centres undefined),-3.915%,–
CN(Cc1cccc(C#N)c1)Cc1ccnc(N)c1,100.1%,–
Cn1nccc1CCC(=O)NCC[C@@H]1CCCN1,2.008%,–
CCC1(CN)OCCc2ccccc21 (centres undefined),4.501%,–
Cc1ncc(CN2CCCC2)c2cc(C(=O)c3ccc(Br)cc3)oc12.Cl,–,24.27%
CNc1ncc2c(n1)CN(C1CC(C)(C)NC(C)(C)C1)C2=O,–,-1.01%
CN(C)c1ccc(NC(=O)CCc2cccnc2)cn1,-6.854%,–
O=S(=O)(CCN1CCC(CO)CC1)c1ccccc1,-26.81%,–
CC(C)n1cc(S(=O)(=O)N2CCCCCC2)cn1,–,51.25%
COCCC1(CO)CCCN(CC(N)=O)C1 (centres undefined),0.1422%,–
CC(C)Sc1ccccc1NS(=O)(=O)N(C)C,99.92%,–
O=C(NCc1n[nH]c(=O)[nH]1)C1COc2ccccc21 (centres undefined),-1.703%,–
Cc1oc(-c2ccccc2F)nc1C(=O)N(C)C,-3.464%,–
CNS(=O)(=O)c1ncccc1N,-16.66%,–
N#Cc1cccc(CN)c1F,2.806%,–

SMILES,Percent Effect (50 µM),Percent Effect (10 µM)
O[C@@H]1CN(c2cnc3ccccc3n2)CC[C@H]1c1ccc2c(c1)OCO2,–,20.57%
O=C(O)C(F)(F)F.O=C(O)C(F)(F)F.c1ccc(CCN2CCn3cc(Cn4cccn4)nc3C2)cc1,–,-2.685%
O=C(c1cccc(N2CCNC2=O)c1)N1CCOCC1,-16.74%,–
Cc1nn(C)c(C)c1CN(C)C(=O)c1cc(NC(=O)C2CC2)n(C)n1,–,51.38%
CCCn1ncc(-c2ccnc(N[C@@H]3C[C@@H]4CC[C@H]3C4)n2)c1C,–,55.29%
CC(c1nc(C2CC2)no1)N1CCN(CC(=O)N2CCOCC2)CC1 (centres undefined),–,3.194%
CC(=O)Nc1nc(CC(=O)NCc2ccco2)cs1,-28.1%,–
O=C(c1ccc2c(c1)OCCCO2)N1CCCC(n2cccn2)C1 (centres undefined),–,55.61%
O=C(Cn1cc(Br)ccc1=O)NCC1CCOC1 (centres undefined),-15.74%,–
Cc1nc(-n2nc(-c3cccs3)cc2N)[nH]c(=O)c1C,–,4.893%
CC[C@H](C)[C@H](N)C(=O)NC,-8.555%,–
CCOC(=O)C1(C(C)C)CCN(C(=O)c2cn[nH]c2)C1 (centres undefined),-4.733%,–
CCn1nc(C)c2nc(C(C)C)nc(NCCc3ccc(O)cc3)c21,–,48.01%
COCCNc1nnc(-c2cnc(C)cn2)s1,–,-7.364%
COc1ccc(C2CCCN2c2nnc(C)s2)c(OC)c1 (centres undefined),–,0.194%
Cc1ccc(C(=O)NCCCN2CCCC2)cc1,3.9%,–
CCNC(=O)NCc1ncoc1C,-6.658%,–
CCOC(=O)NCc1nn(CCN2CCCC2)c(=O)c2ccccc12,–,7.365%
CCNC(=O)[C@@H]1C[C@H](N)CN1c1cc(C(F)(F)F)nc(N2CCCC2)n1,–,3.581%
CC(NC(=O)c1ccncc1F)C(C)(C)CN(C)C (centres undefined),-0.7264%,–
O=C(CSCC(=O)NC1CC1)Nc1ccccc1,16.41%,–
CC(CCc1ccc(O)cc1)NCCN1CCOCC1 (centres undefined),-1.81%,–
CN(C)c1nc(N)nc(CN2CCCC2c2cccs2)n1 (centres undefined),–,12.16%
